# Assay results taken from PubChem BioAssay (Tox21).
# Inconclusive results are not listed. A call without a number means that no potency is given here. More than one record can exist for a structure, and the calls need not agree. Active and inactive are the calls of the source. Unless noted, the call rests on the fitted dose curve.
# Experiments:
# [1] = qHTS assay to identify small molecule agonists of the vitamin D receptor (VDR) signaling pathway - cell viability counter screen (AID 743224; active means well fitted curve in the direction sought with a large enough effect in the repeat runs; an effect the other way counts as inactive or inconclusive; further: nearly all actives have a fitted effect of over 50% in size; further: potency means the concentration at half of the fitted maximal effect)
# Procedure, shortened: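 Here cell health was gauged by luminescent ATP detection (CellTiter-Glo, 30 min RT) in VDR-bla cells that had been incubated with test compounds for 16 h at 37C and 5% CO2.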
# [2] = qHTS assay to identify small molecule antagonists of the vitamin D receptor (VDR) signaling pathway - cell viability counter screen (AID 743225; active means well fitted curve in the direction sought with a large enough effect in the repeat runs; an effect the other way counts as inactive or inconclusive; further: nearly all actives have a fitted effect of over 50% in size)
# Procedure, shortened: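 Cytotoxicity counter screen read by CellTiter-Glo luminescence (30 min, room temperature) in the same wells as the VDR-bla antagonist readout. HEK 293T VDR-UAS-bla cells had 16 h at 37C with compound and 3 nM (final) 1-alpha,25-dihydroxyvitamin D3, then 2 h with FRET substrate.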
# [3] = qHTS assay to identify small molecule agonists of the NFkB signaling pathway (AID 1159509; active means well fitted curve in the direction sought with a large enough effect in the signal ratio in the repeat runs, not every such curve was filed as active; the % refers to the signal ratio; further: series mostly up to about 61 µM)
# Procedure, shortened: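 NFkB-bla ME-180 cells with a beta-lactamase reporter under an NF-kB response element were plated overnight, treated with compounds in DMSO for 5 hr at 37 C, then loaded with FRET substrate for 1.5 hr at room temperature.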
# [4] = qHTS assay to identify small molecule agonists of the NFkB signaling pathway - cell viability counter screen (AID 1159515); further: series mostly up to about 61 µM; nearly all actives have a fitted effect of over 55% in size
# Procedure, shortened: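 5 hr compound treatment of NFkB-bla ME-180 cells (2,000/well, seeded overnight beforehand), followed by reporter substrate for 1.5 hr. CellTiter-Glo added afterward; luminescence after 30 min RT.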
# [5] = qHTS assay to identify small molecule agonists of the endoplasmic reticulum stress response signaling pathway (AID 1159516; active means well fitted activation curve with a large enough effect in the signal ratio in the repeat runs, not every such curve was filed as active; the % refers to the signal ratio)
# Procedure, shortened: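 Reporter HeLa cells (ESRE-beta-lactamase) underwent 5 hr compound incubation at 37 C and 5% CO2 in quantitative HTS format. Detection followed 2 hr of FRET substrate loading at room temperature.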
# [6] = qHTS assay to identify small molecule agonists of the endoplasmic reticulum stress response signaling pathway - cell viability counter screen (AID 1159517); further: nearly all actives have a fitted effect of over 50% in size; further: potency means the concentration at half of the fitted maximal effect
# Procedure, shortened: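 Cells, HeLa ESRE-bla; density, 1,500/well; dosing, 5 hr at 37 C, 5% CO2; readout, CellTiter-Glo luminescence after 30 min RT.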
# [7] = qHTS assay to identify small molecule antagonists of the retinoid-related orphan receptor gamma (ROR-gamma) signaling pathway - cell viability counter screen (AID 1159520; active means well fitted curve in the direction sought with a large enough effect in the repeat runs; an effect the other way counts as inactive or inconclusive; further: nearly all actives have a fitted effect of over 50% in size)
# Procedure, shortened: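 Cytotoxicity was read from cellular ATP (CellTiter-Glo luminescence) after 16 hr at 37 C with 1 uM doxycycline induction. The inducer was added 2 hr after compound transfer to Tet-on ROR gamma CHO cells.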
# [8] = molecular target: Nuclear receptor ROR-gamma (Homo sapiens) (UniProt P51449); experiment: qHTS assay to identify small molecule antagonists of the retinoid-related orphan receptor gamma (ROR-gamma) signaling pathway (AID 1159521; active means well fitted curve in the direction sought with a large enough effect in the repeat runs; an effect the other way counts as inactive or inconclusive; further: nearly all actives have a fitted effect of over 50% in size; further: potency means the concentration at half of the fitted maximal effect)
# Procedure, shortened: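 Antagonist read-out: drop in luminescence (ONE-Glo) from an RORE-LUC reporter in CHO cells with doxycycline-inducible ROR-gamma; 2 hr compound pretreatment, 1 uM doxycycline, 16 hr incubation at 37 C.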
# [9] = qHTS assay to identify small molecule agonists of the AP-1 signaling pathway - cell viability counter screen (AID 1159525); further: nearly all actives have a fitted effect of over 55% in size
# Procedure, shortened: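 Luminescent ATP readout (Cell Titer Glo, 30 min RT), normalised to DMSO and tetra n-octyl ammonium bromide controls. Cells were ME-180 AP-1-bla in 0.5% dialyzed FBS Opti-MEM, with a 5 h, 37 °C compound exposure.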
# [10] = qHTS assay to identify small molecule agonists of the AP-1 signaling pathway (AID 1159526)
Structure (SMILES),Potency [1],Potency [2],outcome [3],outcome [4],outcome [5],Potency [6],Potency [7],Potency [8],Potency [9],outcome [10]
C1CN2CCC1CC2,inactive,inactive,inactive,inactive,inactive,inactive,inactive,inactive,inactive,inactive
CC(C)[N+](C)(CCC(C(N)=O)(c1ccccc1)c1ccccc1)C(C)C,inactive,inactive,inactive,inactive,inactive,inactive,inactive,inactive,inactive,inactive
CC(=NC#N)N(C)Cc1ccc(Cl)nc1,inactive,inactive,inactive,inactive,inactive,inactive,inactive,inactive,inactive,inactive
CC(Cl)(Cl)Cl,inactive,inactive,inactive,inactive,inactive,inactive,inactive,inactive,inactive,inactive
O=S1(=O)OCCO1,inactive,,inactive,inactive,inactive,inactive,inactive,inactive,inactive,inactive
CC1N=C(N)OC1c1ccccc1 (configuration not stated),inactive,inactive,inactive,inactive,inactive,inactive,inactive,inactive,inactive,inactive
CCCCCCCCSC(=O)Oc1cc(Cl)nnc1-c1ccccc1,inactive,inactive,inactive,inactive,inactive,inactive,inactive,inactive,inactive,inactive
CC(Cc1ccccc1)NCCCCl (configuration not stated),inactive,,inactive,inactive,inactive,inactive,inactive,inactive,inactive,inactive
CCN[C@@H](C)Cc1ccccc1,inactive,inactive,inactive,inactive,inactive,inactive,inactive,inactive,inactive,inactive
CCN(CC)CCOC(=O)C(O)(c1ccccc1)c1ccccc1,inactive,,inactive,inactive,inactive,inactive,inactive,inactive,inactive,inactive
CCC1(c2ccccc2)C(=O)N(COC)C(=O)N(COC)C1=O,inactive,inactive,inactive,inactive,inactive,inactive,inactive,inactive,inactive,inactive
O=c1[nH]c2ccccc2n1C1CCNCC1,inactive,inactive,inactive,inactive,inactive,inactive,inactive,inactive,inactive,inactive
C/C=C/CC#N,inactive,inactive,inactive,inactive,inactive,inactive,inactive,inactive,inactive,inactive
Cl/C=C/CCl,inactive,inactive,inactive,inactive,inactive,inactive,inactive,inactive,inactive,inactive
Cc1ccc(S(=O)(=O)N[C@@H](CCCCN)C(=O)CCl)cc1,inactive,inactive,inactive,inactive,inactive,inactive,inactive,inactive,inactive,inactive
C=C1CC[C@@]2(O)[C@H]3Cc4ccc(O)c5c4[C@@]2(CCN3CC2CC2)[C@H]1O5,inactive,inactive,inactive,inactive,inactive,inactive,inactive,inactive,inactive,inactive
CCOC(=O)N(C)N=O,inactive,inactive,inactive,inactive,inactive,inactive,inactive,inactive,inactive,inactive
C=CC(=O)OCCN(C)C,inactive,inactive,inactive,inactive,inactive,inactive,inactive,inactive,inactive,inactive
COC1=CC(=O)O[C@@H](/C=C/c2ccccc2)C1,inactive,inactive,inactive,inactive,inactive,inactive,inactive,inactive,inactive,inactive
O=C(Cl)/C=C/C(=O)Cl,inactive,inactive,inactive,inactive,inactive,inactive,inactive,inactive,inactive,inactive
CCSC(=O)Cl,inactive,inactive,inactive,inactive,inactive,inactive,inactive,inactive,inactive,inactive
NC(=O)OCCCc1ccccc1,inactive,inactive,inactive,inactive,inactive,inactive,inactive,inactive,inactive,inactive
O=C(Cl)CCl,inactive,inactive,inactive,inactive,inactive,inactive,inactive,inactive,inactive,inactive
CON(C)C(=O)Nc1ccc(Br)cc1,inactive,inactive,inactive,inactive,inactive,inactive,inactive,inactive,inactive,inactive
BrCc1ccc(Br)cc1,inactive,inactive,inactive,inactive,inactive,inactive,inactive,inactive,inactive,inactive
COc1cccc(C=O)c1,inactive,inactive,inactive,inactive,inactive,inactive,inactive,inactive,inactive,inactive

Structure (SMILES),Potency [1],Potency [2],outcome [3],outcome [4],outcome [5],Potency [6],Potency [7],Potency [8],Potency [9],outcome [10]
CCOC(=O)C(Cl)Cc1cc(-n2nc(C)n(C(F)F)c2=O)c(F)cc1Cl (configuration not stated),inactive,inactive,inactive,inactive,inactive,inactive,inactive,inactive,inactive,inactive
CCOC(=O)NC(C)(C)Cc1ccc(Cl)cc1,inactive,inactive,inactive,inactive,inactive,inactive,inactive,inactive,inactive,inactive
C=CCc1cc(OC)c2c(c1)OCO2,inactive,inactive,inactive,inactive,inactive,inactive,inactive,inactive,inactive,inactive
Cc1cccc2sc3nncn3c12,inactive,inactive,inactive,inactive,inactive,inactive,inactive,inactive,inactive,inactive
CN(C)C(=O)Oc1cc(OC(=O)N(C)C)cc(C(O)CNC(C)(C)C)c1 (configuration not stated),inactive,inactive,inactive,inactive,inactive,inactive,inactive,inactive,inactive,inactive
CNC(=O)O/N=C(/CSC)C(C)(C)C,inactive,inactive,inactive,inactive,inactive,inactive,inactive,inactive,inactive,inactive
N=C(N)[Se],inactive,inactive,inactive,inactive,inactive,inactive,inactive,inactive,inactive,inactive
CCCC(C)(COC(N)=O)COC(N)=O,inactive,inactive,inactive,inactive,inactive,inactive,inactive,inactive,inactive,inactive
Clc1nc(Cl)nc(Nc2ccccc2Cl)n1,inactive,inactive,inactive,inactive,inactive,inactive,inactive,inactive,inactive,inactive
CCC(=O)c1ccc(Cl)cc1,inactive,inactive,inactive,inactive,inactive,inactive,inactive,inactive,inactive,inactive
CCCC[N+](=O)[O-],inactive,inactive,inactive,inactive,inactive,inactive,inactive,inactive,inactive,inactive
N#CN=C1SCCN1Cc1ccc(Cl)nc1,inactive,inactive,inactive,inactive,inactive,inactive,inactive,inactive,inactive,inactive
O=CCCl,inactive,inactive,inactive,inactive,inactive,inactive,inactive,inactive,inactive,inactive
Cc1ccc(-c2nc3ccc(C)cn3c2CC(=O)N(C)C)cc1,inactive,inactive,inactive,inactive,inactive,inactive,inactive,inactive,inactive,inactive
CCN[C@@H](C)Cc1cccc(C(F)(F)F)c1,inactive,inactive,inactive,inactive,inactive,inactive,inactive,inactive,inactive,inactive
CS(=O)(=O)Cl,inactive,inactive,inactive,inactive,inactive,inactive,inactive,inactive,inactive,inactive
Clc1ccc(C(Cl)(Cl)Cl)cn1,inactive,inactive,inactive,inactive,inactive,inactive,inactive,inactive,inactive,inactive
[P]#[In],inactive,inactive,inactive,inactive,inactive,inactive,inactive,inactive,inactive,inactive
CCCCCCCCBr,inactive,inactive,inactive,inactive,inactive,inactive,inactive,inactive,inactive,inactive
ClCCN1CCCC1,inactive,inactive,inactive,inactive,inactive,inactive,inactive,inactive,inactive,inactive
C[C@H]1CCCC(=O)CCC/C=C/c2cc(O)cc(O)c2C(=O)O1,42.1 µM (active) and inactive,inactive,inactive,inactive,inactive,47.2 µM (active) and inactive,inactive,20.9 µM (active) and inactive,inactive,inactive
O=C1CCCCC1Cl (configuration not stated),inactive,inactive,inactive,inactive,inactive,inactive,inactive,inactive,inactive,inactive
C/C(=N\NC(=O)Nc1cc(F)cc(F)c1)c1ncccc1C(=O)O,inactive,inactive,inactive,inactive,inactive,inactive,inactive,inactive,inactive,inactive
CC(C)(C)C(=O)Cl,inactive,inactive,inactive,inactive,inactive,inactive,inactive,inactive,inactive,inactive
Oc1ccc(Cc2ccc(O)cc2)cc1,inactive,inactive,inactive,inactive,inactive,inactive,inactive,inactive,inactive,inactive
